# Assay results from PubChem BioAssay (NCI).
# Compounds without any hit were thinned out: in the full panel of roughly 83,000, 20% have a hit.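 How to read the values: 0–100, growth inhibition (40 = 60% inhibited); 0, no net growth; -100 to 0, cell death (-40 = 40% of starting cells died; -100 = all dead).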 Unmarked numbers belong to inactive results. The source made the active and inactive calls. How the source made its calls: active means growth percent below 10; inactive means the rest.
# Tests used:
# Test in all cases: NCI-60 one-dose screen, 48 h (100 = growth as untreated, 0 = no growth, -100 = all killed)
# Settings in all cases: 10 µM
# [1] = tested on: NCI-H23 lung
# [2] = tested on: NCI-H226 lung
# [3] = tested on: NCI-H322M lung
# [4] = tested on: HOP-62 NSCLC
# [5] = tested on: HOP-92 NSCLC
# [6] = tested on: NCI-H522 lung
# [7] = tested on: A549/ATCC NSCLC
# [8] = tested on: 786-0 renal
# [9] = tested on: COLO 205 colon
# [10] = tested on: DU-145 prostate
# [11] = tested on: MALME-3M melanoma
# [12] = tested on: MDA-MB-231 breast
# [13] = tested on: RXF 393 renal
# [14] = tested on: SF-268 CNS
# [15] = tested on: SF-295 CNS
# [16] = tested on: SF-539 CNS
# [17] = tested on: UACC-257 melanoma
# [18] = tested on: M14 melanoma
# [19] = tested on: K-562 leukemia
# [20] = tested on: NCI-H460 lung
Structure (SMILES),growth [1],growth [2],growth [3],growth [4],growth [5],growth [6],growth [7],growth [8],growth [9],growth [10],growth [11],growth [12],growth [13],growth [14],growth [15],growth [16],growth [17],growth [18],growth [19],growth [20]
Cc1cc2c(c(O)c1Br)-c1ncoc1C(=O)[C@]1(C)CC[C@H](C(C)C)[C@H]21,36.8%,38.5%,65.7%,38%,35.4%,-20.6% (active),16.5%,66.5%,-15.9% (active),54%,31%,48.9%,60.6%,49.4%,22.9%,14.3%,15.1%,18.9%,–,–
Cc1cc(C)nc(SCC(=O)Nc2ccc(S(N)(=O)=O)cc2)n1,100%,98.5%,102%,108%,101%,95.9%,103%,105%,124%,114%,99.1%,103%,96%,125%,99.8%,94.8%,107%,114%,–,–
Cc1noc2c(Cc3ccc([N+](=O)[O-])cc3)nn(CC(=O)N/N=C/c3ccc(Br)cc3)c(=O)c12,87.7%,67.7%,104%,72.4%,50.6%,98.6%,65.1%,4.46% (active),119%,74.9%,66%,46.4%,–,72.1%,89.5%,26.1%,106%,93.4%,88.7%,–
CC(=O)Nc1ccc(-c2cn(-c3cccc(C(=O)Nc4ccc(Cl)c(C(F)(F)F)c4)c3)nn2)cn1,-67.6% (active),-72.8% (active),-18.7% (active),-60.2% (active),-30.8% (active),-63.2% (active),-43.4% (active),-34.4% (active),-40.9% (active),3.54% (active),-89.6% (active),-87% (active),–,6.74% (active),-64.2% (active),-97.4% (active),-21.8% (active),-49.1% (active),4.92% (active),–
O=C(Nc1cccc(-c2cn(-c3ccc4oc(=O)ccc4c3)nn2)c1)Nc1cc(C(F)(F)F)cc(C(F)(F)F)c1,4.21% (active),33.4%,34.4%,1.89% (active),-28.1% (active),21.8%,21.8%,29.3%,44.3%,30.2%,29.8%,34.7%,-5.05% (active),62.2%,-45.7% (active),19.1%,50.2%,55.5%,9.1% (active),–
N#Cc1c(-c2ccc(Cl)cc2)cc(-c2ccccc2)nc1OCc1ccccc1,76.7%,74.7%,96.6%,84.9%,90.8%,69.3%,73.8%,107%,106%,90.7%,102%,80.2%,–,92.9%,66.2%,75.2%,80.6%,90.9%,45%,–
COc1ccc(C(=O)CSc2nnc(-c3c[nH]c4ccccc34)n2-c2ccccc2)cc1,56.5%,0.0587% (active),58.3%,8.82% (active),7.9% (active),45.7%,74%,45.2%,84.8%,68.9%,-16.2% (active),32.5%,–,41%,36.2%,28.5%,59.5%,75.7%,58.2%,–
COc1ccc(NC(=O)Cn2c(/C=C/c3ccc(N(C)C)cc3)nc3ccccc3c2=O)cc1,49.8%,-15.2% (active),46.4%,39.3%,-2.51% (active),44.1%,15.2%,7.97% (active),47%,6.75% (active),7.28% (active),18.8%,–,73%,49.5%,-60.2% (active),67.7%,81%,58.8%,–
O=C(c1ccc(Cl)cc1)C1[C@H](c2ccc(Br)cc2)[C@@H](c2ccccc2)NC12C(=O)Nc1ccc(Br)cc12 (stereo partly drawn),-92.7% (active),-90.5% (active),-59.3% (active),–,-72.7% (active),-82% (active),-51.5% (active),-80.4% (active),-88.2% (active),-43.2% (active),-95.5% (active),-96.1% (active),-94.8% (active),-28.6% (active),-97.2% (active),-88.8% (active),-71.3% (active),3.03% (active),-37.6% (active),-62.5% (active)
CN1CCN(c2ccc(C(=O)/C=C/c3ccc(OC(F)F)cc3)cc2)CC1,27.8%,27.7%,70.6%,95.6%,61.6%,83.5%,40.2%,61.6%,34.8%,57.8%,84.1%,41.5%,–,81%,47.4%,-39.8% (active),68.7%,31.6%,6.23% (active),–
O=C1Nc2cc(-c3ccc(NC(=O)c4cccc([N+](=O)[O-])c4)cc3)ccc2/C1=C/c1ccc[nH]1,71.6%,76.7%,102%,94.9%,109%,84.3%,94.5%,103%,42.9%,67.7%,98.7%,86.6%,83.7%,98.4%,83.5%,89.2%,97.1%,102%,93.7%,–
O=C(c1ccc([N+](=O)[O-])c([N+](=O)[O-])c1O)n1[nH]c(=O)c2ccccc2c1=O,50.5%,82.1%,85.8%,75.5%,78.6%,54.8%,77.6%,97.7%,124%,25.4%,71.7%,–,66.7%,76.9%,90.9%,66.6%,79.9%,78.6%,12.8%,–
CCOC(=O)C1=C(N)N(c2ccccc2)C2=C(C(=O)CC(C)(C)C2)C1c1ccccc1OC (stereo not drawn),98.3%,101%,94%,102%,114%,95.3%,103%,97.7%,128%,99.6%,91.3%,92.5%,–,114%,89.2%,92.6%,107%,111%,97.2%,–
COc1ccc([C@H]2C(C(=O)c3ccc(Cl)cc3)C3(N[C@@H]2c2ccccc2)C(=O)Nc2ccc(Br)cc23)cc1 (stereo partly drawn),-47.4% (active),-42.5% (active),21.6%,-8.82% (active),-20.6% (active),6.07% (active),17.3%,-17.5% (active),-92% (active),17%,-7.99% (active),-58.3% (active),-72.9% (active),18.9%,-60.2% (active),-21.5% (active),17%,16.1%,5.88% (active),–
O=C(NC(=S)N1CCN(c2ncnc3c2cnn3-c2ccccc2)CC1)c1ccc(Cl)cc1,55.5%,52.3%,66.8%,-2.01% (active),14.7%,38%,54.3%,27.8%,77.4%,81.1%,56.1%,57.1%,43.1%,41.2%,34.2%,11.2%,83.8%,79.9%,61.5%,–
Cn1cc(/C=N/Nc2cccc(Cl)n2)c2ccccc21,69.2%,68.9%,89.9%,75.8%,42.8%,74.3%,76%,63.7%,67.7%,72.5%,70.7%,51.6%,–,56%,73.5%,64.6%,88.8%,55.4%,20.2%,–
